Test results: PubChem BioAssay (Tox21)
Results filed as inconclusive are left out. The source made the active and inactive calls. Unless noted, calls come from the whole dose curve; as a rule, active = well fitted curve in the direction sought with a large enough effect in the repeat runs; inconclusive = weak or mixed curves; inactive = no such curve, though single readings can be large; an effect the other way counts as inactive or inconclusive.

What was measured:
[1] = target: Peroxisome proliferator-activated receptor delta (Homo sapiens) (UniProt Q03181); assay: qHTS assay to identify small molecule agonists of the peroxisome proliferator-activated receptor delta (PPARd) signaling pathway (AID 743212; calls by dose curve;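 note: HEK293H cells with PPARd UAS beta-lactamase reporter GeneBLAzer system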)
Sequence of Peroxisome proliferator-activated receptor delta (Homo sapiens) (Q03181 whole entry, looked up): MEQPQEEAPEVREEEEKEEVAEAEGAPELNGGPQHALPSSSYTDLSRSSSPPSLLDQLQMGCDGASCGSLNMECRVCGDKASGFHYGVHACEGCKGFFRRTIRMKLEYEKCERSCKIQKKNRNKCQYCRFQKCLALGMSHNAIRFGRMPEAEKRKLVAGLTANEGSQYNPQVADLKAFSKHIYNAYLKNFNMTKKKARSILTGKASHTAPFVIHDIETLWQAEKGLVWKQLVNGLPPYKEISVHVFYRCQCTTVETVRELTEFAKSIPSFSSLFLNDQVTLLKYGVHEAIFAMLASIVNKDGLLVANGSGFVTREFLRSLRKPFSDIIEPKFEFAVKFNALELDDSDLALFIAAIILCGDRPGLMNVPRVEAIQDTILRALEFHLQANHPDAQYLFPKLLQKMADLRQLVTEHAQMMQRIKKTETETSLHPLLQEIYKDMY
Outline: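 Beta-lactamase reporter readout: a ratiometric FRET signal from the LiveBLAzer substrate after 2 h at room temperature. Compound exposure at 37 °C in PPARδ-bla HEK293H cells driven by an upstream activator sequence.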

[2] = qHTS assay to identify small molecule antagonists of the peroxisome proliferator-activated receptor delta (PPARd) signaling pathway - cell viability counter screen (AID 743213); note: nearly all actives have a fitted effect of over 50% in size
Outline: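 CellTiter-Glo was added to PPARd-bla HEK293H wells following 17 h compound treatment in the presence of 300 nM L165041. Luminescence was recorded after 30 min at room temperature.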

[3] = target: Peroxisome proliferator-activated receptor delta (Homo sapiens) (UniProt Q03181); assay: qHTS assay to identify small molecule antagonists of the peroxisome proliferator-activated receptor delta (PPARd) signaling pathway (AID 743215; active = well fitted inhibition curve with a large enough effect in the signal ratio in the repeat runs, not every such curve was filed as active; the % refers to the signal ratio;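 note: cells stimulated with agonist L165041 at 300 nM final during compound exposure; series mostly up to about 62 µM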)
Outline: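 Here, a reporter line (HEK293H, beta-lactamase under a UAS) measures PPARd signaling. Compounds are tested against agonist L165041 at 300 nM final concentration over 17 h at 37 C, with fluorescence read after substrate.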

[4] = qHTS assay to identify small molecule agonists of the farnesoid-X-receptor (FXR) signaling pathway - cell viability counter screen (AID 743218); note: nearly all actives have a fitted effect of over 45% in size
Outline: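 Quantitative HTS counter screen measuring ATP-based viability via CellTiter-Glo luminescence in HEK 293T cells carrying a UAS-driven beta-lactamase reporter, after 16 h compound exposure at 37 C.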

[5] = qHTS assay to identify small molecule antagonists of the farnesoid-X-receptor (FXR) signaling pathway - cell viability counter screen (AID 743221; active = well fitted cell-killing curve with a large enough effect in the repeat runs, not every such curve was filed as active; note: nearly all actives have a fitted effect of over 50% in size)
Outline: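 Cytotoxicity is taken from ATP luminescence (CellTiter-Glo, 30 min, room temperature) in FXR-bla HEK 293T cells previously incubated 16 h at 37 C with compound and chenodeoxycholic acid at 50 uM final.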

[6] = qHTS assay to identify small molecule agonists of the vitamin D receptor (VDR) signaling pathway - cell viability counter screen (AID 743224); note: series mostly up to about 63 µM; nearly all actives have a fitted effect of over 50% in size
Outline: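 CellTiter-Glo viability readout on VDR-bla cells, measured after 16 h of compound treatment at 37C in the same wells.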

[7] = target: Vitamin D3 receptor (Homo sapiens) (UniProt P11473); assay: qHTS assay to identify small molecule agonists of the vitamin D receptor (VDR) signaling pathway (AID 743222; calls by dose curve)
Sequence of Vitamin D3 receptor (Homo sapiens) (P11473 whole entry, looked up): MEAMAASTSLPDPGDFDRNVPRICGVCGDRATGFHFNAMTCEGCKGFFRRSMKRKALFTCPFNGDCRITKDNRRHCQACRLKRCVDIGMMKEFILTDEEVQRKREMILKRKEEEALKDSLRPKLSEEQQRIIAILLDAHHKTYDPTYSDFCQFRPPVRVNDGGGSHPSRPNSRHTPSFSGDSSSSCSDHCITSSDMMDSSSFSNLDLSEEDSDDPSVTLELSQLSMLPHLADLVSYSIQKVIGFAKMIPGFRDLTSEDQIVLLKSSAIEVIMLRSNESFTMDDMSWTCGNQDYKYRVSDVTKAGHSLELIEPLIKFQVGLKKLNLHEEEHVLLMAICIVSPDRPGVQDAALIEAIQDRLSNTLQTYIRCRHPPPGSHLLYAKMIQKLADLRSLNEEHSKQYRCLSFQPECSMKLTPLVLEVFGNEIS
Outline: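 Tox21 cell reporter format: VDR-bla line, 16 h compound exposure in 5% CO2 at 37C, then fluorescence intensity after 2 h with LiveBLAzer B/G FRET substrate.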

[8] = target: Vitamin D3 receptor (Homo sapiens) (UniProt P11473); assay: qHTS assay to identify small molecule antagonists of the vitamin D receptor (VDR) signaling pathway (AID 743223; active = well fitted inhibition curve with a large enough effect in the signal ratio in the repeat runs, not every such curve was filed as active; the % refers to the signal ratio)
Outline: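 Quantitative HTS in VDR-bla reporter cells stimulated with 1alpha,25-dihydroxyvitamin D3, 3 nM final. Compound exposure 16 h, 37C, 5% CO2. Read-out: beta-lactamase FRET substrate fluorescence, 2 h RT.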
% is set by controls: 0 for no effect and ±100 for the full control effect.

CCCCNCC
inactive: outcome [1] | outcome [2] | outcome [3] | outcome [4] | outcome [5] | outcome [6]

O=c1[nH]c(=O)c2cn[nH]c2[nH]1
inactive: outcome [1] | outcome [2] | outcome [3] | outcome [4] | outcome [7] | outcome [8] | outcome [6]

CC(C)c1cc(C(C)C)cc(C(C)C)c1
inactive: outcome [1] | outcome [2] | outcome [3] | outcome [5] | outcome [7] | outcome [8] | outcome [6]

CC(C)(O)CCCC1=CCC(C=O)CC1 (stereo unspecified)
inactive: outcome [1] | outcome [2] | outcome [3] | outcome [4] | outcome [5] | outcome [8] | outcome [6]

CC1(C)S[C@@H]2[C@H](NC(=O)Cc3ccccc3)C(=O)N2[C@H]1C(=O)O (tested in a mixture with another compound)
inactive: outcome [1] | outcome [2] | outcome [3] | outcome [4] | outcome [5] | outcome [6]

CC(CN1CC(=O)NC(=O)C1)N1CC(=O)NC(=O)C1 (stereo unspecified)
inactive: outcome [1] | outcome [2] | outcome [3] | outcome [4] | outcome [5] | outcome [7] | outcome [6]

Nc1ccc(C(=O)NCC(=O)O)cc1
inactive: outcome [1] | outcome [2] | outcome [3] | outcome [5] | outcome [7] | outcome [8] | outcome [6]

Cc1ccc(Br)cc1
inactive: outcome [1] | outcome [2] | outcome [3] | outcome [5] | outcome [7] | outcome [8] | outcome [6]

O=S(=O)(O)c1cc(I)c(O)c2ncccc12
inactive: outcome [1] | outcome [2] | outcome [3] | outcome [4] | outcome [5] | outcome [6]

NC(=O)CC[C@@H](N)C(=O)O
inactive: outcome [1] | outcome [2] | outcome [3] | outcome [4] | outcome [5] | outcome [8] | outcome [6]

CC/C=C\CCCCCCCCCCOC(C)=O
inactive: outcome [1] | outcome [2] | outcome [3] | outcome [4] | outcome [5] | outcome [7] | outcome [8] | outcome [6]

NNC(=O)OCc1ccccc1
inactive: outcome [1] | outcome [2] | outcome [3] | outcome [4] | outcome [5] | outcome [7] | outcome [8] | outcome [6]

CNC(=O)c1c(I)c(NC(C)=O)c(I)c(C(=O)O)c1I
inactive: outcome [1] | outcome [2] | outcome [3] | outcome [4] | outcome [5] | outcome [6]

C[C@@H]1NC(=O)[C@@H](N)CNC(=O)[C@H](C2CCNC(N)=N2)NC(=O)/C(=C/NC(N)=O)NC(=O)[C@H](CNC(=O)C[C@@H](N)CCCN)NC1=O (stereo partly specified)
inactive: activation [1] 1.73% [at 0.55 µM] | viability change, negative = cytotoxic [2] 5.77% [at 0.575 µM] | ratio activity, negative = inhibition [3] 1.43% [at 0.575 µM] | viability change, negative = cytotoxic [4] -0.66% [at 0.55 µM] | activity change, negative = cytotoxicity [5] 2.18% [at 0.55 µM] | activation [7] 3.13% [at 0.554 µM] | activity change, negative = inhibition [8] 8.64% [at 0.628 µM] | activity change, negative = cytotoxicity [6] -2.65% [at 0.55 µM]

COc1cc2nc(N3CCN(C(=O)C4CCCO4)CC3)nc(N)c2cc1OC (stereo unspecified)
inactive: outcome [1] | outcome [2] | outcome [3] | outcome [5]

CCCOc1ccc(C(=O)OCCN(CC)CC)cc1N
inactive: outcome [1] | outcome [2] | outcome [3] | outcome [4] | outcome [5] | outcome [7] | outcome [8] | outcome [6]

CC(=O)OC1CCC(C(C)(C)C)CC1 (stereo unspecified)
inactive: outcome [1] | outcome [2] | outcome [3] | outcome [4] | outcome [5] | outcome [7] | outcome [6]

COC(=O)c1c(C)cc(O)c(C)c1O
inactive: outcome [1] | outcome [2] | outcome [3] | outcome [4] | outcome [5] | outcome [7] | outcome [8] | outcome [6]

CN(C)CCCN(C)C
inactive: activation [1] -1.31% [at 5.95 µM] | viability change, negative = cytotoxic [2] 1.43% [at 6.26 µM] | ratio activity, negative = inhibition [3] 5.28% [at 6.26 µM] | viability change, negative = cytotoxic [4] 2.3% [at 5.95 µM] | activity change, negative = cytotoxicity [5] 0.644% [at 5.95 µM] | activation [7] -2.68% [at 6.01 µM] | activity change, negative = inhibition [8] -1.32% [at 6.95 µM] | activity change, negative = cytotoxicity [6] 0.624% [at 5.95 µM]

Cc1ccc(S(=O)(=O)NC(=O)NN2CC3CCCC3C2)cc1 (stereo unspecified)
inactive: outcome [1] | outcome [2] | outcome [3] | outcome [4] | outcome [5] | outcome [7] | outcome [8] | outcome [6]

CC/C=C/CCCCCCCCCCOC(C)=O
inactive: outcome [1] | outcome [2] | outcome [3] | outcome [4] | outcome [5] | outcome [7] | outcome [8] | outcome [6]

CN(C)CCc1c[nH]c2ccc(CS(=O)(=O)N3CCCC3)cc12
inactive: outcome [1] | outcome [2] | outcome [3] | outcome [4] | outcome [5] | outcome [7] | outcome [8] | outcome [6]

CN1C(CCl)Nc2cc(Cl)c(S(N)(=O)=O)cc2S1(=O)=O (stereo unspecified)
inactive: outcome [1] | outcome [2] | outcome [3] | outcome [4] | outcome [5] | outcome [7] | outcome [8] | outcome [6]

CC(O)C(CO)C(C)O (stereo unspecified)
inactive: outcome [1] | outcome [2] | outcome [3] | outcome [4] | outcome [5] | outcome [6]

CC(=O)c1c(C)cc(C(C)(C)C)cc1C
inactive: outcome [1] | outcome [2] | outcome [3] | outcome [4] | outcome [5] | outcome [7] | outcome [8] | outcome [6]

N=C(N)N1CCc2ccccc2C1
inactive: activation [1] 2.47% [at 5.95 µM] | viability change, negative = cytotoxic [2] -9.71% [at 6.26 µM] | ratio activity, negative = inhibition [3] -18.7% [at 6.26 µM] | viability change, negative = cytotoxic [4] 5.62% [at 5.95 µM] | activity change, negative = cytotoxicity [5] -6.73% [at 5.95 µM] | activation [7] 4.08% [at 6.01 µM] | activity change, negative = cytotoxicity [6] -1.18% [at 5.95 µM]

C=CCN1CCc2nc(N)sc2CC1
inactive: outcome [1] | outcome [2] | outcome [3] | outcome [4] | outcome [5] | outcome [7] | outcome [8] | outcome [6]

Cc1cc(N)no1
inactive: outcome [1] | outcome [2] | outcome [3] | outcome [4] | outcome [5] | outcome [7] | outcome [8] | outcome [6]

CC(C)C(C)C
inactive: outcome [1] | outcome [2] | outcome [3] | outcome [4] | outcome [5] | outcome [6]

CC(C)(C)NCC(O)COc1cccc2c1CCC(=O)N2 (stereo unspecified)
inactive: outcome [1] | outcome [2] | outcome [3] | outcome [4] | outcome [5] | outcome [7] | outcome [6]

COC(=O)c1ccccc1Cl
inactive: outcome [1] | outcome [2] | outcome [3] | outcome [4] | outcome [5] | outcome [7] | outcome [6]
